Laboratory results reported in PubChem BioAssay (EPA / NIEHS).
Values joined by “and” are separate entries in the source; they are usually repeats but may differ in a detail not shown here. Identical values can stand only once. Some compounds were tested as several samples or in several runs, with calls that do not always agree. Active and inactive are the calls of the source. The calls were made as follows: active = hit-call score of the fitted dose curve at least 0.9, where 1 is the maximum; inactive = score below 0.9.

Experiments:
[1] = read-out: Urokinase-type plasminogen activator receptor (uPAR), PLAUR (gene 5329); experiment: BSK_4H_uPAR: BioMAP Diversity Plus: 4H Assay for Urokinase-type plasminogen activator receptor (uPAR) Biomarker Activity (AID 2283030); settings: primary human endothelial cells (HUVEC); actives raise or lower the signal
Procedure, shortened: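 Primary human umbilical vein endothelial cells were exposed to chemical for 24 h before cell-surface uPAR was quantified by ELISA. Activity was fitted bidirectionally against the DMSO negative control baseline.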

[2] = read-out: Vascular endothelial growth factor receptor 2 (Homo sapiens) (UniProt P35968); experiment: BSK_4H_VEGFRII: BioMAP Diversity Plus: 4H Assay for Vascular endothelial growth factor receptor 2 (VEGFR2) Biomarker Activity (AID 2283031); settings: primary human endothelial cells (HUVEC); actives raise or lower the signal
Procedure, shortened: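 Primary human umbilical vein endothelial cells in the BioMAP 4H system were dosed with test chemical, and 24 h later VEGFRII was measured by ELISA. Activity was fitted bidirectionally against DMSO as negative control and baseline.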

[3] = read-out: Human Leukocyte Antigen - DR isotype (HLADR), HLA-DRA (gene 3122); experiment: BSK_BE3C_HLADR: BioMAP Diversity Plus: BE3C Assay for Human Leukocyte Antigen - DR isotype (HLADR) Biomarker Activity (AID 2283032); settings: primary human bronchial epithelial cells; actives raise or lower the signal
Procedure, shortened: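 Human primary bronchial epithelial cells in the BE3C system were exposed to chemicals for 24 h, after which HLA-DR levels were quantified by ELISA. Activity was fitted bidirectionally, gain or loss of signal, against DMSO as negative control and baseline.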

[4] = read-out: Vascular cell adhesion molecule 1 (VCAM1), VCAM1 (gene 7412); experiment: BSK_4H_VCAM1: BioMAP Diversity Plus: 4H Assay for Vascular cell adhesion molecule 1 (VCAM1) Biomarker Activity (AID 2283033); settings: primary human endothelial cells (HUVEC); actives raise or lower the signal
Procedure, shortened: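 Primary human umbilical vein endothelial cells were exposed to chemicals for 24 h, after which VCAM-1 was quantified by ELISA. Responses were fitted bidirectionally against DMSO as negative control and activity baseline.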

[5] = read-out: Interferon-gamma inducible Protein 10 (IP10), CXCL10 (gene 3627); experiment: BSK_BE3C_IP10: BioMAP Diversity Plus: BE3C Assay for Interferon-gamma inducible Protein 10 (IP10) Biomarker Activity (AID 2283034); settings: primary human bronchial epithelial cells; actives raise or lower the signal
Procedure, shortened: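 Human primary bronchial epithelial cells were exposed to chemicals for 24 hours, after which IP-10 levels were measured by ELISA. Data were fitted bidirectionally against DMSO, which served as the negative control and activity baseline.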

[6] = read-out: Plasminogen activator inhibitor-1 (PAI1), SERPINE1 (gene 5054); experiment: BSK_BE3C_PAI1: BioMAP Diversity Plus: BE3C Assay for Plasminogen activator inhibitor-1 (PAI1) Biomarker Activity (AID 2283037); settings: primary human bronchial epithelial cells; actives raise or lower the signal
Procedure, shortened: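 Human primary bronchial epithelial cells were exposed to chemical for 24 h, then PAI-1 was quantified by ELISA. Activity was fitted bidirectionally relative to the DMSO negative control baseline.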

[7] = read-out: urokinase plasminogen activator (uPA), PLAU (gene 5328); experiment: BSK_BE3C_uPA: BioMAP Diversity Plus: BE3C Assay for urokinase plasminogen activator (uPA) Biomarker Activity (AID 2283038); settings: primary human bronchial epithelial cells; actives raise or lower the signal
Procedure, shortened: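 Human primary bronchial epithelial cells were exposed to chemical for 24 h, then uPA levels were measured by ELISA. Responses were fitted bidirectionally against DMSO as negative control and baseline. Parallel SRB staining of total protein gauged overt cytotoxicity.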

[8] = read-out: Urokinase-type plasminogen activator receptor (uPAR), PLAUR (gene 5329); experiment: BSK_BE3C_uPAR: BioMAP Diversity Plus: BE3C Assay for Urokinase-type plasminogen activator receptor (uPAR) Biomarker Activity (AID 2283039); settings: primary human bronchial epithelial cells; actives raise or lower the signal
Procedure, shortened: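 Primary human bronchial epithelial cells were dosed with chemical and harvested 24 h later; uPAR was quantified by ELISA. Activity was fitted bidirectionally against DMSO as negative control and baseline.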

[9] = read-out: Interleukin-6 (IL6), IL6 (gene 3569); experiment: BSK_CASM3C_IL6: BioMAP Diversity Plus: CASM3C Assay for Interleukin-6 (IL6) Biomarker Activity for (AID 2283040); settings: primary human coronary artery smooth muscle cells; actives raise or lower the signal
[10] = read-out: Tissue plasminogen activator (tPA), PLAT (gene 5327); experiment: BSK_BE3C_tPA: BioMAP Diversity Plus: BE3C Assay for Tissue plasminogen activator (tPA) Biomarker Activity (AID 2283041); settings: primary human bronchial epithelial cells; actives raise or lower the signal;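 also: tPA level quantified by ELISA one day after compound addition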
Procedure, shortened: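 Human primary bronchial epithelial cells were dosed with chemical and tPA biomarker levels measured by ELISA 24 hours later. Activity was fitted bidirectionally against DMSO as negative control and baseline.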

[11] = read-out: Interleukin-8 (IL8), CXCL8 (gene 3576); experiment: BSK_CASM3C_IL8: BioMAP Diversity Plus: CASM3C Assay for Interleukin-8 (IL8) Biomarker Activity (AID 2283042); settings: primary human coronary artery smooth muscle cells; actives raise or lower the signal;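 also: IL-8 protein level quantified by ELISA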
[12] = read-out: Human Leukocyte Antigen - DR isotype (HLADR), HLA-DRA (gene 3122); experiment: BSK_CASM3C_HLADR: BioMAP Diversity Plus: CASM3C Assay for Human Leukocyte Antigen - DR isotype (HLADR) Biomarker Activity (AID 2283043); settings: primary human coronary artery smooth muscle cells; actives raise or lower the signal;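 also: cell-surface HLA-DR protein level quantified by ELISA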
[13] = read-out: Macrophage colony-stimulating factor (MCSF), CSF1 (gene 1435); experiment: BSK_CASM3C_MCSF: BioMAP Diversity Plus: CASM3C Assay for Macrophage colony-stimulating factor (MCSF) Biomarker Activity (AID 2283044); settings: primary human coronary artery smooth muscle cells; actives raise or lower the signal;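 also: M-CSF protein amount quantified by ELISA after 24 h exposure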
[14] = read-out: Low-density lipoprotein receptor (LDLR), LDLR (gene 3949); experiment: BSK_CASM3C_LDLR: BioMAP Diversity Plus: CASM3C Assay for Low-density lipoprotein receptor (LDLR) Biomarker Activity (AID 2283045); settings: primary human coronary artery smooth muscle cells; actives raise or lower the signal;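 also: LDLR protein level on the cell surface quantified by ELISA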
[15] = read-out: Monocyte Chemoattractant Protein-1 (MCP1), CCL2 (gene 6347); experiment: BSK_CASM3C_MCP1: BioMAP Diversity Plus: CASM3C Assay for Monocyte Chemoattractant Protein-1 (MCP1) Biomarker Activity (AID 2283046); settings: primary human coronary artery smooth muscle cells; actives raise or lower the signal;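 also: MCP-1 level quantified by ELISA 24 h after dosing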
[16] = BSK_CASM3C_Proliferation: Cell Proliferation Assessment in the BioMAP Diversity Plus: CASM3C Assay (AID 2283047); settings: primary human coronary artery smooth muscle cells;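 also: sulforhodamine B total protein stain as relative cell number at 560 nm; sub-confluent cells exposed 48 h before staining; fitted both ways against DMSO so gain or loss of cell number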
[17] = read-out: Monokine induced gamma interferon (MIG), CXCL9 (gene 4283); experiment: BSK_CASM3C_MIG: BioMAP Diversity Plus: CASM3C Assay for Monokine induced gamma interferon (MIG) Biomarker Activity (AID 2283048); settings: primary human coronary artery smooth muscle cells; actives raise or lower the signal
[18] = read-out: serum amyloid A (SAA), SAA1 (gene 6288); experiment: BSK_CASM3C_SAA: BioMAP Diversity Plus: CASM3C Assay for serum amyloid A (SAA) Biomarker Activity (AID 2283049); settings: primary human coronary artery smooth muscle cells; actives raise or lower the signal;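 also: SAA protein level quantified by ELISA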
[19] = read-out: Monokine induced gamma interferon (MIG), CXCL9 (gene 4283); experiment: BSK_BE3C_MIG: BioMAP Diversity Plus: BE3C Assay for Monokine induced gamma interferon (MIG) Biomarker Activity (AID 2283035); settings: primary human bronchial epithelial cells; actives raise or lower the signal
Procedure, shortened: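 ELISA read-out of MIG in human lung bronchial epithelial primary cultures, 24 h post-dosing. Bidirectional curve fit vs DMSO baseline.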

[20] = read-out: Transforming growth factor beta 1 (TGFb1), TGFB1 (gene 7040); experiment: BSK_BE3C_TGFb1: BioMAP Diversity Plus: BE3C Assay for Transforming growth factor beta 1 (TGFb1) Biomarker Activity (AID 2283036); settings: primary human bronchial epithelial cells; actives raise or lower the signal
Procedure, shortened: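 Human primary bronchial epithelial cells (BE3C system) were dosed with chemical and TGF-b1 levels measured by ELISA at 24 h. Activity was fitted bidirectionally relative to DMSO negative control as baseline.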

Measured: AC50

Cc1ccc(S(=O)(=O)OCC(F)(F)C(F)(F)C(F)(F)C(F)(F)C(F)(F)C(F)F)cc1
active: [1] 46 µM
inactive: [1] | [2] | [3] | [4] | [5] | [6] | [7] | [8] | [9] | [10] | [11] | [12] | [13] | [14] | [15] | [16] | [17] | [18]

OCC(F)(F)C(F)(F)C(F)(F)C(F)(F)C(F)(F)C(F)(F)F
inactive: [1] | [2] | [3] | [4] | [5] | [6] | [7] | [8] | [9] | [10] | [11] | [12] | [13] | [14] | [15] | [17] | [18]
active: [1] 47.8 µM | [3] 41.7 µM | [16] 46.6 µM and 54.9 µM

O=C(O)C(F)(F)C(F)(F)C(F)(F)C(F)(F)C(F)(F)C(F)(F)C(F)(F)C(F)(F)C(F)(F)C(F)F
active: [3] 10.5 µM | [4] 47.8 µM and 55.4 µM | [5] 8.14 µM and 8.37 µM | [19] 15 µM and 14.9 µM | [6] 14 µM and 12.1 µM | [7] 16.5 µM and 10.6 µM | [8] 15.7 µM and 16.7 µM
not listed: [20]
inactive: all other assays above

O=S(=O)(OCC(F)F)C(F)(F)F
not listed: [20]
inactive: all other assays above

CS(C)(=O)=O
inactive: all assays above
